In the library only some 9.2% were active in any assay of this set; here they are far more common.
Rab9 promoter act: activators of Rab9 promoter | Huh7 Rab9 promoter-luciferase reporter, luminescence, 24 h | Potency, µM (series often up to 9.22 µM), hits mostly activators | hit rate 2.8% among 320,000 | AID 485297; also: nearly all actives have a fitted effect of over 60% in size
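Promoter activation is measured as luciferase luminescence in Huh7 cells stably transfected with a Rab9 promoter–luciferase construct, following 24 h compound exposure at 37 °C and 10 min reagent incubation at ambient temperature.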
FLuc modulator: firefly luciferase modulation, counter-screen for miR-21 project. purified FLuc, Km substrates, luminescence inhibition. Potency, µM (series often up to 57.5 µM), actives largely listed as inhibitors. hit rate 6.9% among 360,000. AID 588342; also: nearly all actives have a fitted effect of over 55% in size
Target sequence (P08659 whole entry, looked up): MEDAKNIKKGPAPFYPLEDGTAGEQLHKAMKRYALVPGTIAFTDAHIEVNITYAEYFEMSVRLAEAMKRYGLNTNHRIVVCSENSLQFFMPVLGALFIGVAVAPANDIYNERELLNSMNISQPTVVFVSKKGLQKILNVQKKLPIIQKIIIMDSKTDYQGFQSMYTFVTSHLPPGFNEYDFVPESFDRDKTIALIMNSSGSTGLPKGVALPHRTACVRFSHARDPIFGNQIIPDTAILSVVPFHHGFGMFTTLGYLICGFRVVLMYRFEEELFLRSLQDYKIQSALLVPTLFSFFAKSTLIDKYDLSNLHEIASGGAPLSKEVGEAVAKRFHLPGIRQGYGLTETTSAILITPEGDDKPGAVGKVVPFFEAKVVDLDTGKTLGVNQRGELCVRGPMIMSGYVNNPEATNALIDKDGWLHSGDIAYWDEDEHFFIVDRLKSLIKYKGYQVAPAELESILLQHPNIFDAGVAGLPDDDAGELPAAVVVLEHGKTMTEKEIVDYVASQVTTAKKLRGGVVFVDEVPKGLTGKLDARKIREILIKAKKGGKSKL
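Purified P. pyralis luciferase (10nM final) with 10uM D-luciferin and 10uM ATP (Km levels) in 50mM Tris acetate pH 7.5, 10mM Mg acetate, 0.01% Tween-20, 0.05% BSA; qHTS 6-point titration, ~60 µM downward; luminescence read.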
NPC1 promoter act: NPC1 promoter activation; hit rate 2.4% among 320,000; Potency, µM (titrated, usually from 9.22 µM), actives largely listed as activators; Huh7 NPC1 promoter luciferase reporter, 24 h; AID 485313; also: nearly all actives have a fitted effect of over 60% in size
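Luciferase expression driven by the NPC1 promoter was measured in stably transfected Huh7 cells after a 24 h compound incubation, using a luciferase reagent and a luminescence read.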
SMN2 splice up: SMN2 splice variant enhancement; HEK293 SMN2-luciferase splicing reporter, luminescence, 30-36 h; Potency, µM (series often up to 46.1 µM), actives largely listed as activators; hit rate 2.8% among 210,000; AID 1458; also: nearly all actives have a fitted effect of over 55% in size
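HEK293 cells carry an SMN2 minigene-luciferase reporter in which exon 7 inclusion puts luciferase in frame. Cells were seeded at 2000 cells/well, attached for 10-12 hours, then exposed to compounds for 30-36 hours at 37C before ONE-Glo luminescence.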
ELG1 genotoxic: induces genotoxicity in HEK293T cells with luciferase-tagged ELG1 | HEK293T ELG1-luciferase reporter, luminescence, 16 h | Potency, µM (series often up to 46 µM), hits mostly activators | hit rate 1.3% among 330,000 | AID 504466; also: nearly all actives have a fitted effect of over 60% in size
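Cells (2,000/well) expressing the ELG1-luciferase fusion are dosed by pin tool and kept 16 hr at 37 °C, 5% CO2. Signal comes from ONE-Glo luciferase reagent after 30 min at room temperature.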
ELG1 repair inh: inhibitors of ELG1-dependent DNA repair in HEK293T cells. HEK293T ELG1-luciferase reporter, luminescence, 16 h; DNA damage induced by 5-fluorouridine. Potency, µM (series often up to 46.1 µM), usual class: inhibitors. hit rate 2.3% among 330,000. AID 504467; also: nearly all actives have a fitted effect of over 55% in size
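Overnight (16 hr) co-exposure of 2,000 cells/well to 5-fluorouridine and compound at 37 °C preceded detection. Luciferase was quantified via ONE-Glo luminescence; loss of signal denotes inhibition.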
Numbers stand for hits; 0 = inactive; ? = inconclusive; - = no result shown; [ ] = dose if it differs, or a comment. Calls follow the shape of the dose curve; as a rule, active = well fitted curve in the direction sought with a large enough effect; inconclusive = small, poorly fitted or top-dose-only effect, or another doubt; inactive = no such curve, though single readings can be large; an effect the other way counts as inactive or inconclusive.

SMILES | Rab9 promoter act | FLuc modulator | NPC1 promoter act | SMN2 splice up | ELG1 genotoxic | ELG1 repair inh
Nc1cc(C(=O)O)c(N)c2c1C(=O)c1ccccc1C2=O | 0 | 19µM | 0 | - | 0 | ?
c1csc(-c2ccc(N3CCOCC3)nn2)c1 | 0.501µM | 2.39µM | 0.398µM | - | ? | ?
CCOC(=O)C1=C(Cc2ccc(C)cc2)C(=O)c2ccccc2C1=O | 0 | 13.5µM | 0 | 0 | 0 | ?
Cc1ccc(C(CC(=O)NCC2(c3ccccc3)CCCC2)c2ccccc2)c(O)c1 (stereo not drawn) | - | 0 | - | 0 | - | -
Cc1ccccc1C1CC(=O)Nc2ccc3ccccc3c21 (stereo not drawn) | - | 0 | - | 0 | - | -
COc1ccc2nc(Nc3nc4cc5c(cc4s3)OCO5)sc2c1 | 0 | 0 | 0 | ? | 0 | ?
Cc1ccc(-c2nn(-c3ccccc3)cc2CN(C)C(=O)CCC(=O)O)cc1C | 0 | 19µM | 0 | 0 | 0 | 0
CCOc1ccc(N2CC(NC(=O)CCc3ccccc3)CC2=O)cc1 (stereo not drawn) | - | 0 | - | - | - | -
CCCCCCCCCCOC(=O)NC1CCS(=O)(=O)C1 (stereo not drawn) | 0 | 0 | 0 | 0 | 0 | 23.1µM
CCNS(=O)(=O)c1ccc(NC(=O)Nc2cc(C)ccc2OC)cc1 | 0 | ? | 0 | - | 0 | ?
Cn1c(C(=O)N2CCc3ccccc3C2)cc2oc3ccccc3c21 | ? | 11µM | 0 | 22µM | ? | ?
Cc1cc(C)c2c(N)c(C(=O)NNC(=O)c3ccccc3)sc2n1 | 3.5µM | ? | 3.2µM | 11µM | ? | ?
COc1ccc(OC)c(NC(=O)CSc2nc3ccccc3c(=O)n2CCC(=O)NC2CCCCC2)c1 | - | 0 | - | - | - | -
COc1ccc(NC(=O)CSc2ncccc2C(=O)OC(C)C)cc1OC | 0 | ? | 0 | 0 | 0 | ?
COc1ccc(N(CC(=O)NCCC2=CCCCC2)S(=O)(=O)c2ccc(C)cc2)cc1OC | 0 | 0 | 0 | 0 | 0 | 15µM
COc1cc(NC(=O)CCc2c(C)nn(-c3ccc(N4CCCCC4)nn3)c2C)cc(OC)c1OC | - | 19µM | - | - | - | -
COc1cc(/C=N/NC(=O)c2ccc3nc[nH]c3c2)ccc1O | 0 | ? | 0 | - | 0 | 0
CCCc1ccc2oc(C(=O)N3CCC[C@H]3CO)c(C)c2c1 | 3.2µM | 11µM | 6.3µM | - | ? | ?
Fc1ccccc1C1CCN(Cc2nc(CC3CC3)no2)C1 (stereo not drawn) | ? | 17µM | ? | - | ? | ?
COc1cccc(-c2nc(-c3ccccc3)no2)c1 | ? | ? | ? | 11µM | ? | ?
COc1ccc2c(c1)O[C@H](c1ccc3c(c1)OCO3)[C@@H](OC(=O)NCc1ccco1)C2=O | - | - | - | 0 | - | -
CN(C)c1ccc(-c2ccc3ncnc(NCc4ccccc4)c3c2)cc1 | - | - | - | 0 | - | -
COc1cc(NS(=O)(=O)c2ccc(Cl)cc2)c(C(=O)O)cc1OC | 0 | 0 | 0 | 0 | 0 | 0
O=C(NC(=S)N1CCN(C/C=C/c2ccccc2)CC1)c1ccc(F)cc1 | 0 | 0 | 0 | - | 0 | 10.3µM
CCC(C)c1ccc(NC(=O)COC(=O)CCNC(=O)c2ccco2)cc1 (stereo not drawn) | 0 | - | 0 | - | 0 | ?
SMILES | Rab9 promoter act | FLuc modulator | NPC1 promoter act | SMN2 splice up | ELG1 genotoxic | ELG1 repair inh
CCOc1ccc(-c2cccc(NS(=O)(=O)c3ccc([N+](=O)[O-])cc3)c2)nn1 | 0 | 0 | 0 | - | 0 | 0
CN(C)S(=O)(=O)c1ccc(Cl)c(NC(=O)CN2CCCCCC2)c1 | 0 | 0 | 0 | 0 | 0 | 0
COc1ccc(-c2cc(C(=O)OCC(=O)N(C)C3CCS(=O)(=O)C3)c3ccccc3n2)cc1OC (stereo not drawn) | 0 | ? | 0 | 0 | 0 | 0
COCCCNC(=O)C1CCN(c2nc3ccc(C)cc3[nH]2)CC1 | - | 0 | - | - | - | -
O=C(CSc1ncnc2scc(-c3ccccc3)c12)Nc1ccc(C(=O)O)cc1 | 0 | 21µM | 0 | - | 0 | 0
COc1ccc(/C=C/C(=O)Nc2ccc(OC)nc2)cc1 | 0 | 7.6µM | 0 | 0 | 0 | 0
O=C(COc1ccc(Cl)cc1Cl)NCc1ccco1 | ? | 24µM | 0 | 0 | ? | ?
CC(C)c1ccc(CNc2ncccn2)cc1 | ? | 13µM | ? | - | ? | ?
Cc1c(CCC(=O)O)c(=O)oc2cc3occ(-c4ccc(Cl)cc4)c3cc12 | 0 | 17µM | 0 | - | 0 | 0
COC(=O)[C@@H]1Cc2c([nH]c3ccccc23)C(C)N1C(=O)c1ccccc1 (stereo partly drawn) | 0 | 0 | 0 | - | 0 | 12µM
COc1ccc(COC(=O)C2=C(C)NC(=O)NC2c2ccccc2)cc1 (stereo not drawn) | 0 | 0 | 0 | - | 0 | ?
COC(=O)C(=Cc1ccccc1[N+](=O)[O-])C(=O)OC | 0 | 0 | 0 | - | 0 | 23µM
COc1ccccc1-c1nc2c(c(SCc3cccc(Cl)c3)n1)Cc1c(CO)cnc(C)c1O2 | - | 0 | - | - | - | -
CC1CC(C)CN(S(=O)(=O)c2ccc3c(c2)CCN3C(=O)C2CC2)C1 (stereo not drawn) | 0 | 0 | 0 | - | 0 | 0
CC(C)(C)c1csc(N/N=C/c2ccc(O)cc2)n1 | ? | 21µM | 0 | - | ? | ?
c1ccc(Cn2c(-c3ccccc3)c[n+]3c2SCCC3)cc1 | 0 | 0 | 0 | - | 0 | 13µM
O=Cc1ccccc1OCCOc1ccccc1C=O | 0 | 24µM | 0 | ? | ? | ?
CCOC(=O)C(=O)Nc1ccc(S(=O)(=O)Nc2nccs2)cc1 | 0 | 0 | 0 | - | 0 | 0
N#Cc1cccnc1Nc1ccc(Cl)cc1 | 0 | 0 | 0 | 0 | 0 | 0
O=C(N/N=C/C=C/c1ccccc1[N+](=O)[O-])c1cc(-c2cccnc2)nc2ccccc12 | 0 | ? | 0 | 0 | 0 | 16.4µM
Cc1ccccc1-c1noc(-c2cccs2)n1 | 2.82µM | 7.57µM | ? | ? | ? | ?
O=C(NN1C(=O)NC2(CCCCC2)C1=O)c1ccc(Cl)s1 | 0 | 0 | 0 | - | 0 | 0
O=C(Nc1cccc(C(=O)N2CCN(c3ccccc3)CC2)c1)c1nsc2ccccc12 | - | 2.7µM | - | - | - | -
COc1ccc(-n2ncc3c(NC4CCCC4)ncnc32)cc1 | - | 1.35µM | - | - | - | -
COC(=O)c1sccc1NC(=O)/C=C/c1c(Cl)cccc1Cl | ? | 12µM | 0 | 14µM | ? | ?
CCc1ccccc1NC(=O)Cn1c(=O)ccc2cc(S(=O)(=O)N3CCC(C)CC3)ccc21 | - | 0 | - | - | - | -

Bioassay records: PubChem, National Center for Advancing Translational Sciences (NCATS)
